Test results published in PubChem BioAssay AID1159580 (chemical genetic matrix, 2015).
Among all 5,500 compounds or so, about 2,000 (36%) were called active. About 18% were inconclusive and are not listed. The list shows a part of the results. Values without a mark were called inactive. No stated cut-off is given here; in the data, active means normalized growth mostly below about 0.91 (no sharp cut-off); inconclusive means no clear call, values can overlap the other calls; inactive means mostly above about 0.92.

Test: chemical genetic growth profiling, strain panel (AID 1159580);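 further: tested at 20 µM; growth read once vehicle control cultures reached saturation at 30 °C; 1 = growth at the plate median or of vehicle wells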
Details: S. cerevisiae deletion strains, growth OD

O=c1c2cc(O)c(O)cc2oc2cc(O)c(C3O[C@H](CO)[C@H](O)[C@@H](O)[C@H]3O)c(O)c12 (stereo not given in full)
normalized growth (locus YAL021C, strain ccr4, stronger effect = lower value): 1.01
normalized growth (locus YAL026C, strain drs2, stronger effect = lower value): 1.02
normalized growth (locus YAL030W, strain snc1, stronger effect = lower value): 1.02
normalized growth (locus YBL061C, strain skt5, stronger effect = lower value): 1.03
normalized growth (locus YBR009C, strain hhf1, stronger effect = lower value): 1.08
normalized growth (locus YBR023C, strain chs3, stronger effect = lower value): 1.02
normalized growth (locus YBR171W, strain sec66, stronger effect = lower value): 1.02
normalized growth (locus YBR231C, strain swc5, stronger effect = lower value): 1.03
normalized growth (locus YBR279W, strain paf1, stronger effect = lower value): 1.01
normalized growth (locus YCL011C, strain gbp2, stronger effect = lower value): 1.04
normalized growth (locus YCL016C, strain dcc1, stronger effect = lower value): 1.02
normalized growth (locus YCL061C, strain MRC1, stronger effect = lower value): 1.02
normalized growth (locus YCL069W, strain vba3, stronger effect = lower value): 1.02
normalized growth (locus YCR088W, strain abp1, stronger effect = lower value): 1.03
normalized growth (locus YDL005C, strain med2, stronger effect = lower value): 1.04
normalized growth (locus YDL040C, strain nat1, stronger effect = lower value): 1.02
normalized growth (locus YDR001C, strain nth1, stronger effect = lower value): 1.02
normalized growth (locus YDR069C, strain doa4, stronger effect = lower value): 1.03
normalized growth (locus YDR137W, strain rgp1, stronger effect = lower value): 1.04
normalized growth (locus YDR159W, strain sac3, stronger effect = lower value): 1.11
normalized growth (locus YDR195W, strain ref2): 1.12
normalized growth (locus YDR297W, strain sur2, stronger effect = lower value): 1.04
normalized growth (locus YDR334W, strain swr1, stronger effect = lower value): 1.01
normalized growth (locus YDR335W, strain msn5, stronger effect = lower value): 1.01
normalized growth (locus YDR392W, strain spt3, stronger effect = lower value): 1.07
normalized growth (locus YEL003W, strain gim4, stronger effect = lower value): 1.02
normalized growth (locus YEL037C, strain rad23, stronger effect = lower value): 1.02
normalized growth (locus YEL061C, strain CIN8 (second series), stronger effect = lower value): 1.02
normalized growth (locus YER015W, strain faa2, stronger effect = lower value): 1
normalized growth (locus YER016W, strain bim1, stronger effect = lower value): 1.04
normalized growth (locus YER111C, strain swi4, stronger effect = lower value): 1.03
normalized growth (locus YER155C, strain BEM2 (second series), stronger effect = lower value): 1.12
normalized growth (locus YFR010W, strain ubp6, stronger effect = lower value): 1.02
normalized growth (locus YGL167C, strain pmr1, stronger effect = lower value): 1.03
normalized growth (locus YGL173C, strain kem1, stronger effect = lower value): 1.03
normalized growth (locus YGL227W, strain vid30, stronger effect = lower value): 1.04
normalized growth (locus YGL240W, strain doc1, stronger effect = lower value): 1.14 [resistant] (active)
normalized growth (locus YGL253W, strain hxk2, stronger effect = lower value): 0.986
normalized growth (locus YHR013C, strain ard1, stronger effect = lower value): 1
normalized growth (locus YHR027C, strain rpn1, stronger effect = lower value): 1.01
normalized growth (locus YHR030C, strain SLT2, stronger effect = lower value): 0.973
normalized growth (locus YHR079C, strain IRE1, stronger effect = lower value): 0.982
normalized growth (locus YHR142W, strain chs7, stronger effect = lower value): 0.945
normalized growth (locus YJL092W, strain hpr5, stronger effect = lower value): 1.03
normalized growth (locus YJL095W, strain BCK1 (second series), stronger effect = lower value): 1.02
normalized growth (locus YJL095W, strain BCK1, stronger effect = lower value): 1.03
normalized growth (locus YJL115W, strain asf1, stronger effect = lower value): 1.01
normalized growth (locus YJL129C, strain trk1, stronger effect = lower value): 0.999
normalized growth (locus YJL154C, strain vps35, stronger effect = lower value): 1.02
normalized growth (locus YJL164C, strain tpk1, stronger effect = lower value): 0.98
normalized growth (locus YJL166W, strain qcr8, stronger effect = lower value): 0.993
normalized growth (locus YJL187C, strain SWE1, stronger effect = lower value): 1.02
normalized growth (locus YJR066W, strain TOR1, stronger effect = lower value): 0.937
normalized growth (locus YKL160W, strain elf1, stronger effect = lower value): 0.988
normalized growth (locus YKR026C, strain gcn3, stronger effect = lower value): 1.02
normalized growth (locus YKR091W, strain srl3, stronger effect = lower value): 1.03
normalized growth (locus YLL001W, strain dnm1, stronger effect = lower value): 1.04
normalized growth (locus YLL026W, stronger effect = lower value): 1.02
normalized growth (locus YLL041C, strain sdh2, stronger effect = lower value): 1.01
normalized growth (locus YLR027C, strain aat2, stronger effect = lower value): 1.01
normalized growth (locus YLR113W, strain HOG1, stronger effect = lower value): 1.1
normalized growth (locus YLR221C, strain rsa3, stronger effect = lower value): 0.985
normalized growth (locus YLR258W, strain gsy2, stronger effect = lower value): 1.06
normalized growth (locus YLR262C, strain YPT6 (second series), stronger effect = lower value): 1.02
normalized growth (locus YLR320W, strain mms22, stronger effect = lower value): 1.07
normalized growth (locus YLR342W, strain FKS1, stronger effect = lower value): 1.03
normalized growth (locus YLR357W, strain rsc2, stronger effect = lower value): 1.01
normalized growth (locus YLR370C, strain arc18, stronger effect = lower value): 1.01
normalized growth (locus YLR384C, strain iki3, stronger effect = lower value): 1.01
normalized growth (locus YML120C, strain ndi1, stronger effect = lower value): 1
normalized growth (locus YMR058W, strain fet3, stronger effect = lower value): 1.01
normalized growth (locus YMR125W, strain sto1, stronger effect = lower value): 1.07
normalized growth (locus YMR129W, stronger effect = lower value): 1.02
normalized growth (locus YMR205C, strain PFK2, stronger effect = lower value): 1.13 [resistant] (active)
normalized growth (locus YMR231W, strain pep5, stronger effect = lower value): 1.02
normalized growth (locus YNL071W, strain lat1, stronger effect = lower value): 1.02
normalized growth (locus YNL183C, strain NPR1, stronger effect = lower value): 0.98
normalized growth (locus YNL209W, strain ssb2, stronger effect = lower value): 0.986
normalized growth (locus YNL248C, strain rpa49, stronger effect = lower value): 0.992
normalized growth (locus YNL322C, strain KRE1 (second series), stronger effect = lower value): 1.02
normalized growth (locus YNR049C, strain mso1, stronger effect = lower value): 1.03
normalized growth (locus YOR001W, strain rrp6, stronger effect = lower value): 0.981
normalized growth (locus YOR070C, strain gyp1, stronger effect = lower value): 0.999
normalized growth (locus YOR080W, strain dia2, stronger effect = lower value): 1.03
normalized growth (locus YOR083W, strain WHI5, stronger effect = lower value): 0.968
normalized growth (locus YOR106W, strain vam3, stronger effect = lower value): 0.887
normalized growth (locus YOR231W, strain MKK1, stronger effect = lower value): 0.988
normalized growth (locus YOR265W, strain rbl2, stronger effect = lower value): 1.01
normalized growth (locus YOR270C, strain vph1, stronger effect = lower value): 0.938
normalized growth (locus YOR290C, strain snf2, stronger effect = lower value): 0.995
normalized growth (locus YPL051W, strain arl3, stronger effect = lower value): 0.961
normalized growth (locus YPL078C, strain atp4, stronger effect = lower value): 0.969
normalized growth (locus YPL106C, strain sse1, stronger effect = lower value): 1.05
normalized growth (locus YPL240C, strain hsp82, stronger effect = lower value): 0.997
normalized growth (locus YPL256C, strain CLN2, stronger effect = lower value): 1
